PubChem BioAssay AID1626 (SRMLSC, 2009)
The whole screen tested about 220,000 compounds, of which about 2,000 (0.91%) were called active. Inconclusive results (about 2%) are left out. No stated cut-off is given here; in the data, inconclusive means inhibition above about 80% without an active follow-up result; inactive means below that; test concentration not stated here. The list is a sample of the results. Results with a measured potency or affinity are listed apart.

experiment: M. tuberculosis H37Rv growth inhibitors, H37Rv strain (AID 1626); settings: active compounds read high, concentration not given here;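 further: bacteria incubated seven days before Alamar blue readout; 0% = bacteria only wells and 100% = bacteria with antibiotic wells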

Compound	inhibition
O=C(Nc1nc(-c2cccc3ccccc23)cs1)c1ccc2c(c1)S(=O)(=O)c1ccccc1C2=O	4.24% (inactive)
Cc1cccc(NC(=S)N(Cc2cccs2)Cc2cc3cc(C)ccc3[nH]c2=O)c1	8.62% (inactive)
CC(=O)O/C(=C\c1cn(C(C)=O)c2ccccc12)C(=O)O	7.86% (inactive)
CCOC(=O)CSc1nnc(-c2cccnc2)o1	-8.92% (inactive)
COc1cc(OC)cc(-c2nnc(SCC(=O)N3CCCCC3)o2)c1	13.8% (inactive)
CCCCN(CCCC)C(=O)CSc1nnc(-c2cc(OC)c(OC)c(OC)c2)o1	5.31% (inactive)
COc1cc(-c2nnc(SCC(=O)c3ccccc3)o2)cc(OC)c1OC	-0.24% (inactive)
O=C(CSc1nnc(COc2ccccc2)o1)N1CCN(c2ccccc2)CC1	7.79% (inactive)
COc1cc(OC)cc(-c2nnc(SCC(=O)N3CCCC3)o2)c1	14.8% (inactive)
CCOC(=O)N1CCN(C(=O)CSc2nnc(Cc3ccccc3)o2)CC1	3.59% (inactive)
CCOC(=O)CSc1nnc(-c2ccccc2)o1	27.1% (inactive)
Cc1ccc(C)n1-c1c(C(=O)NN)cnn1-c1ccccc1	-0.22% (inactive)
C=CCn1c(-c2cccnc2)n[nH]c1=S	4.66% (inactive)
O=C1CCC/C(=N\NC(=O)COc2ccc(Cl)cc2)C1	-2.69% (inactive)
O=C(Cn1cnc2ccccc2c1=O)Nc1ccccc1N1CCOCC1	2.06% (inactive)
CN1CCN(c2ccccc2NC(=O)c2cc(Br)ccc2Cl)CC1	12.3% (inactive)
COC(=O)C(Cc1ccccc1)NC(=S)NC(=O)c1ccccc1 (configuration not stated)	3.22% (inactive)
CCOC(=O)c1c(C)[nH]c(C)c1C(=O)CSc1nnc(-c2cc(OC)c(OC)c(OC)c2)o1	-2.95% (inactive)
COc1cc(-c2nnc(SCC(=O)N3CCCC3)o2)cc(OC)c1OC	-3.99% (inactive)
COc1ccc(N2CCC(CNC(=O)Nc3cccc(OC)c3)C2)cc1 (configuration not stated)	8.56% (inactive)
CCOCC(=O)Nc1ccc([N+](=O)[O-])cc1C	4.52% (inactive)

Compound	inhibition
COc1ccc(NC(=S)N2C3CCC2CC(NC(=O)NC24CC5CC(CC(C5)C2)C4)C3)c(OC)c1 (configuration not stated)	40.3% (inactive)
COc1ccc(CC2(CO)CCN(Cc3cc4ccccc4o3)CC2)cc1	5.84% (inactive)
CC(Sc1ccccc1)C(=O)NN=C1CCCC1 (configuration not stated)	-0.55% (inactive)
CC1CCc2nc(NC(=O)CN3CCN(Cc4ccc5c(c4)OCO5)CC3)sc2C1 (configuration not stated)	64.4% (inactive)
CC1CCc2nc(NC(=O)CN3CCN(c4ccc(F)cc4)CC3)sc2C1 (configuration not stated)	18.4% (inactive)
CC1CCc2nc(NC(=O)CN3CCOCC3)sc2C1 (configuration not stated)	23.3% (inactive)
COc1ccc(N2CCN(CC(=O)Nc3nnc(-c4ccccc4)s3)CC2)cc1	73.3% (inactive)
O=C(O)c1ccccc1NC(=S)NC(=O)c1sc2ccccc2c1Cl	-3.63% (inactive)
CCOC(=O)C(C)Sc1nc(=O)n2ccccc2n1 (configuration not stated)	-0.38% (inactive)
Clc1cccc(Cl)c1CSc1nnc(CN2CCOCC2)n1-c1ccccc1	-7.41% (inactive)
O=C(O)CCC(=O)Nc1ccc(Br)cc1C(=O)c1ccc(Cl)cc1	-5.88% (inactive)
COc1ccccc1COCC(O)CN(Cc1ccco1)Cc1ccccc1O (configuration not stated)	11.4% (inactive)
COc1ccc(/C=C/C(=O)O)cc1OC	-4.92% (inactive)
COc1ccc(/C=C/C(=O)C(C)(C)C)cc1OC	7.04% (inactive)
CCOC(=O)c1cc(-c2ccccc2)sc1NC(=O)C(C)OC(=O)c1ccncc1 (configuration not stated)	0.66% (inactive)
C=CCSc1nc(C)cc(C(=O)OCC)c1C#N	-3.16% (inactive)
COc1ccccc1C(=O)O/N=C(\c1ccccc1)c1ccncc1	3.28% (inactive)
CCOC(=O)N/N=C/C=C/c1ccccc1	-6.43% (inactive)
CCOc1cccc(/C=C/C(=O)O)c1	4.51% (inactive)
Oc1csc(Cc2nc(-c3ccc(Br)cc3)cs2)n1	38.3% (inactive)
O=C(NCc1cccnc1)c1c(O)c2cccc3c2n(c1=O)CCC3	-3.06% (inactive)

Compound	inhibition
CCNCCNC(=O)c1c(O)c2cccc3c2n(c1=O)CCC3	1.67% (inactive)
O=C(Nc1ccccn1)c1c(O)c2cccc3c2n(c1=O)CCC3	-3.22% (inactive)
Cc1cccc(NC(=O)c2c(O)c3cccc4c3n(c2=O)CCC4)n1	-9.1% (inactive)
CCCCNC(=O)c1c(O)c2cccc3c2n(c1=O)CCC3	3.46% (inactive)
CNC(=O)c1c(O)c2cccc3c2n(c1=O)CC3	-2% (inactive)
COc1ccc(-n2cnnc2SCC(=O)Nc2cccnc2Cl)cc1	2.1% (inactive)
O=C(Nc1nccs1)c1ccc(Cl)c(S(=O)(=O)N2CCOCC2)c1	-20.2% (inactive)
CC1C(c2ccccc2)=NNc2nc3c(c(=O)n(C)c(=O)n3C)n21 (configuration not stated)	-9.85% (inactive)
Cc1cccc2c1CC(C)(C)N=C2C1=C(O)CC(C)(C)CC1=O	2.19% (inactive)
CC(=O)Nc1ccc(NC(=O)CCc2nc3ccccc3c(=O)[nH]2)cc1	2.86% (inactive)
COc1ccc(/C=C/C(=O)c2c(O)n(CCC3=CCCCC3)c(=O)[nH]c2=O)cc1OC	36.6% (inactive)
CCCCn1c(O)c(C(CC)=NCc2ccc3c(c2)OCO3)c(=O)[nH]c1=O	-0.92% (inactive)
Cn1c(N)c(C(=O)/C=C/c2ccccc2)c(=O)[nH]c1=O	-9.59% (inactive)
Cc1cc(C)c(C(=O)/C=C/c2ccc3c(c2)OCO3)c(=O)[nH]1	-2.72% (inactive)
CCCCn1c(O)c(C(C)=NCc2ccc3c(c2)OCO3)c(=O)[nH]c1=O	10.3% (inactive)
O=C(/C=C/c1c[nH]c2ccccc12)c1c(O)n(CCc2ccccc2)c(=O)[nH]c1=O	22.5% (inactive)
COc1cc(/C=C/C(=O)CC(=O)/C=C/c2ccc(O)c(OC)c2)ccc1O	7.76% (inactive)
O=c1[nH]c(=O)n(CCc2ccccc2)c(O)c1C=NCc1ccc2c(c1)OCO2	-3.13% (inactive)
COc1ccc(CN(C)CC(=O)Nc2sc3c(c2C#N)CCC3)cc1OC	3.36% (inactive)
Cc1ccc(/C=N/NC(=O)CCCOc2ccc(Cl)cc2Cl)cc1[N+](=O)[O-]	-5.05% (inactive)
